# High-throughput results (PubChem)
# Shown are actives, neighbours in structure and some others; about 3.7% of the full set was active somewhere.
# tim10-1 inh – growth inhibitors of tim10-1 mutant yeast. S. cerevisiae tim10-1 ts strain growth, BacTiter-Glo, 24 h. inhibition, % at 20 µM. 2.2% of 330,000 active. AID 463190;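 active = inhibition of at least 40%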;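 note: mutant grown at 25 °C; 0% = DMSO wells with yeast and 100% = wells holding no yeast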
# Rce1 inh – blocks yeast Ras-converting enzyme. Q03530. 0.27% of 290,000 active. AID 2563. calls only. yeast membranes, quenched prenylated peptide cleavage fluorescence;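 active = fall in fluorescence gain of 50% or more versus controls, with final raw signal at or below 3038400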;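 note: plate controls were neutral control wells for no effect and wells lacking membranes for full effect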
# Target sequence (Q03530 whole entry, looked up): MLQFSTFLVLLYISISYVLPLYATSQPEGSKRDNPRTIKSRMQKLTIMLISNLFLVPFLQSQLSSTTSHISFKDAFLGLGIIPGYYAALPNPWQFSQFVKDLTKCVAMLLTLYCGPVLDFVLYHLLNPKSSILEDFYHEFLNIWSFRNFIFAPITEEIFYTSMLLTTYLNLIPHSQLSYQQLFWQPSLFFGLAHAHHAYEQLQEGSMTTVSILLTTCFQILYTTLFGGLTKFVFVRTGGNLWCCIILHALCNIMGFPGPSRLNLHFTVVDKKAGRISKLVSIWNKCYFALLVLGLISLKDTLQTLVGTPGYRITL
# TIM10 inh – inhibits growth of TIM10 yeast strain; S. cerevisiae TIM10 strain growth, BacTiter-Glo luminescence, 24 h; inhibition, % at 10 µM; 1.4% of 330,000 active;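 active = inhibition of 40% or more at the single tested concentration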;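 note: wild-type TIM10 isogenic control strain grown at permissive 25 °C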
# tim23-1 inh – growth inhibitors of tim23-1 mutant yeast; S. cerevisiae tim23-1 growth, BacTiter-Glo luminescence, 24 h; inhibition, % at 20 µM; 1.3% of 330,000 active;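 active = growth inhibition of the mutant yeast at or above 50%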;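 note: temperature-sensitive mutant grown at 25 °C; plate controls were DMSO-treated mutant yeast for no effect and medium wells lacking yeast for full effect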
# PfHsp90 set2 – reduces growth (ATP signal) of yeast expressing P. falciparum Hsp90 | S. cerevisiae expressing PfHsp90, BacTiter-Glo ATP, 48 h; yeast lacking PDR1 and PDR3 efflux regulators | inhibition, % at 9.4 µM | 0.32% of 310,000 active | AID 504621;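 active = every replicate shows inhibition above about 80%, whatever the replicate mean, limit read from the data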;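 note: 0% = DMSO neutral controls and 100% = 20 µM radicicol positive controls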
# tim10-1 conf – confirmation of tim10-1 mutant yeast growth inhibitors | shares compounds with tim10-1 inh | 56% of 7,400 active | AID 463213 | S. cerevisiae tim10-1 ts strain growth, BacTiter-Glo, 24 h | inhibition, % at 20 µM;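 active = inhibition of yeast growth at or above a set limit in either of two repeat tests at 20 µM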;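 note: tim10-1 mutant grown at permissive 25 °C to find synthetic lethal compounds; 0% = DMSO yeast wells and 100% = medium wells without yeast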
# * hit, by the source's call; i = inactive; / = not tested or not shown.
SMILES,tim10-1 inh,Rce1 inh,TIM10 inh,tim23-1 inh,PfHsp90 set2,tim10-1 conf
CN1C(=O)C(C)(C)c2cc(S(=O)(=O)NCC(=O)NCc3ccccc3)ccc21,-5,i,1,16,-11,/
CCOc1ccc(NC(=O)CN2CCN(S(=O)(=O)c3ccc(Cl)cc3)CC2)cc1,41*,i,10,37,23,22
Cc1ccc2c(c1)COc1c3ccc(C(=O)O)cc3nn1-2,-7,i,2,9,13,/
Cc1ccc(Cl)c(OC(=O)C2CSC3(C)CCC(=O)N23)c1 (configuration not stated),40*,i,27,40,9,27
O=C(C[n+]1ccc(C(=O)NCc2ccccc2)cc1)c1ccc(OC(F)F)cc1,11,i,12,1,12,/
Cc1ccc(-c2cnc(C3CC3)o2)cc1S(=O)(=O)Nc1ccccc1,41*,i,15,39,-5,4
Cc1cccc(-n2c(O)c(C=Nc3cccc(O)c3)c3ccccc3c2=O)n1,-5,i,10,16,-19,/
Brc1ccc(N=C(c2ccccc2)c2ccncc2)cc1,24,i,-17,3,-41,/
COC(=O)N/N=C/c1c(C)c(C(=O)c2ccc(F)cc2)n2ccccc12,30,i,22,26,38,/
Cc1cc(C)nc(NC(=S)Nc2cccc(F)c2)c1,40*,i,-7,25,19,-36
CCC(C(=O)Nc1nc(C)c(C(=O)OC)s1)c1ccccc1 (configuration not stated),43*,i,20,35,/,36*
O=[N+]([O-])c1ccc(/C=C/c2ccc3cccc([N+](=O)[O-])c3n2)cc1,45*,i,14,26,27,25
COC(=O)CSc1nnc(Cc2ccccc2)n1-c1ccc(C)cc1,41*,i,19,16,-24,26
N/C(=N\OC(=O)c1ccco1)c1ccccn1,5,/,8,-1,7,/
CC(=O)Oc1ccc(/C=N/NS(=O)(=O)c2ccccc2)cc1,44*,i,23,28,-13,44*
CS(=O)(=O)c1ccc(S(=O)CC(=O)Oc2ccc(Cl)cc2)c([N+](=O)[O-])c1 (configuration not stated),30,i,19,29,/,/
Cc1ccc(SCCNS(=O)(=O)c2ccc(F)cc2)cc1,41*,i,-13,36,/,15
CN1CCN(CC(=O)NC23CC4CC(CC(C4)C2)C3)CC1,-1,i,-9,6,5,/
COc1cccc(NC(=S)N(C)C2CCN(C)CC2)c1,-5,i,-6,-9,16,/
COc1ccc(-c2nc(CSCC(=O)NC3CCCc4ccccc43)c(C)o2)cc1OC (configuration not stated),41*,i,21,29,9,11
Cc1ccc(-n2c(Cc3cccn3C)nnc2SCC(=O)N2CCc3ccccc32)cc1,43*,i,33,35,0,22
